# Reference: PubChem BioAssay (EPA / NIEHS)
# Results filed as inconclusive are left out. Activity calls are given as the source filed them. Rule for the calls, unless noted: active = hit-call score of the fitted dose curve at least 0.9, where 1 is the maximum; inactive = score below 0.9.
# Key:
# [1] = read-out: Signal transducer and activator of transcription 3 (Homo sapiens) (UniProt P40763); test: LTEA_HepaRG_STAT3: Life Technologies and Expression Analysis (LTEA) Assay for Signal transducer and activator of transcription (STAT3) using HepaRG (AID 2283529); conditions: mRNA level, 48 h; actives raise or lower the signal
# How it was run: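 In this transcriptional endpoint, HepaRG cultures receive test chemicals at up to 100 uM for 48 h, tested in duplicate. STAT3 mRNA is normalized to ACTB, GAPDH and POLR2A.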
# [2] = read-out: solute carrier (SLCO1B1), SLCO1B1 (gene 10599); test: LTEA_HepaRG_SLCO1B1: Life Technologies and Expression Analysis (LTEA) Assay for solute carrier (SLCO1B1) using HepaRG (AID 2283530); conditions: mRNA level, 48 h; actives raise or lower the signal
# How it was run: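 Gain or loss of SLCO1B1 mRNA is fitted against the 0.5% DMSO vehicle in human HepaRG liver cells treated 48 h at up to 100 uM in half-log steps. Expression comes from qRT-PCR normalized to endogenous controls.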
# [3] = read-out: sulfotransferase 2A1 (SULT2A1), SULT2A1 (gene 6822); test: LTEA_HepaRG_SULT2A1: Life Technologies and Expression Analysis (LTEA) Assay for sulfotransferase 2A1 (SULT2A1) using HepaRG (AID 2283531); conditions: mRNA level, 48 h; actives raise or lower the signal
# How it was run: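 Cells were plated and cultured 48 h, switched to serum-free induction medium, then dosed in duplicate for 48 h (8 concentrations, max 100 uM). RNA was isolated and SULT2A1 expression measured by qRT-PCR; gain or loss of signal fitted relative to DMSO.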
# [4] = read-out: Transforming Growth Factor (TGFA), TGFA (gene 7039); test: LTEA_HepaRG_TGFA: Life Technologies and Expression Analysis (LTEA) Assay for Transforming Growth Factor (TGFA) using HepaRG (AID 2283532); conditions: mRNA level, 48 h; actives raise or lower the signal
# How it was run: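 Gene expression of TGFA was quantified by qRT-PCR after human HepaRG cells were treated for 48 h with test chemicals (eight concentrations, highest 100 uM, 0.5% DMSO). Activity in either direction was fitted relative to DMSO.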
# TIMP1, TIMP1 (gene 7076) = test: LTEA_HepaRG_TIMP1: Life Technologies and Expression Analysis (LTEA) Assay for TIMP1 using HepaRG (AID 2283534); conditions: mRNA level, 48 h; actives raise or lower the signal;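 note: TaqMan qRT-PCR signal normalized to ACTB GAPDH and POLR2A housekeeping genes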
# How it was run: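 We dosed human liver HepaRG cultures for 48 hours with up to 100 uM test chemical and measured TIMP1 expression by qRT-PCR. Activity in either direction is fitted relative to the 0.5% DMSO vehicle.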
# [5] = read-out: Tumor necrosis factor receptor 1 (TNFRSF1A), TNFRSF1A (gene 7132); test: LTEA_HepaRG_TNFRSF1A: Life Technologies and Expression Analysis (LTEA) Assay for Tumor necrosis factor receptor 1 (TNFRSF1A) using HepaRG (AID 2283535); conditions: mRNA level, 48 h; actives raise or lower the signal
# How it was run: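 Expression of TNFRSF1A in human HepaRG liver cells was measured by qRT-PCR 48 h after chemical dosing (maximum 100 uM). Bidirectional curve fitting used 0.5% DMSO as baseline.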
# [6] = read-out: Thyroid Hormone Responsive (THRSP), THRSP (gene 7069); test: LTEA_HepaRG_THRSP: Life Technologies and Expression Analysis (LTEA) Assay for Thyroid Hormone Responsive (THRSP) using HepaRG (AID 2283536); conditions: mRNA level, 48 h; actives raise or lower the signal
# How it was run: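 Cell model: human HepaRG, approx. 100,000 cells/well, 0.5% DMSO vehicle. Exposure lasts 48 h; phenobarbital 1 mM serves as induction positive control. Gene expression is measured by qRT-PCR against three endogenous control genes.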
# [7] = read-out: Cellular tumor antigen p53 (Homo sapiens) (UniProt P04637); test: LTEA_HepaRG_TP53: Life Technologies and Expression Analysis (LTEA) Assay for Tumor Protein P53 (TP53) using HepaRG (AID 2283537); conditions: mRNA level, 48 h; actives raise or lower the signal
# How it was run: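 Differentiated HepaRG cells in serum-free induction medium exposed 48 h in duplicate to 8 half-log concentrations, top 100 uM, 0.5% DMSO. TP53 mRNA by TaqMan qRT-PCR (Fluidigm), normalized to ACTB, GAPDH, POLR2A; fitted bidirectionally versus DMSO.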
# [8] = read-out: UDP glucuronosyltransferase (UGT1A1), UGT1A1 (gene 54658); test: LTEA_HepaRG_UGT1A1: Life Technologies and Expression Analysis (LTEA) Assay for UDP glucuronosyltransferase (UGT1A1) using HepaRG (AID 2283538); conditions: mRNA level, 48 h; actives raise or lower the signal
# How it was run: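 UGT1A1 transcript level, measured by qRT-PCR with three housekeeping genes for normalization, after 48 h treatment of human HepaRG cells (0.5% DMSO, duplicates, up to 100 uM, half-log steps, 8 points). Curves fit both directions against DMSO baseline.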
# [9] = read-out: X-box binding protein 1 (XBP1), XBP1 (gene 7494); test: LTEA_HepaRG_XBP1: Life Technologies and Expression Analysis (LTEA) Assay for X-box binding protein 1 (XBP1) using HepaRG (AID 2283540); conditions: mRNA level, 48 h; actives raise or lower the signal
# How it was run: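 Human HepaRG monolayers receive test chemical for 48 h across an eight-point half-log series starting at 100 uM. XBP1 mRNA gain or loss is scored against DMSO by qRT-PCR.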
# [10] = LTEA_HepaRG_LDH_cytotoxicity: Cytotoxicity Assessment in the Life Technologies and Expression Analysis (LTEA) Assay (AID 2283563; active = hit-call score of the fitted dose curve at least 0.9, where 1 is the maximum)
# How it was run: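 Human HepaRG hepatic cells are treated with test chemicals for 48 h at up to 100 uM in 0.5% DMSO. Cytotoxicity is scored from medium LDH against the vehicle control.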
# [11] = TOX21_p53_BLA_p2_viability: Viability Assessment in the Tox21 HCT-116 p53 Agonism Beta-lactamase Assay, Phase 2 (AID 2283591; active = hit-call score of the fitted dose curve at least 0.9, where 1 is the maximum;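 note: compound exposure lasted 16 h at 37 °C; actives lower the ATP signal meaning cytotoxicity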)
# How it was run: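 HCT-116 p53-bla cells (4000/well) rested 5 h at 37C, then received compounds in DMSO (217-fold dilution) for 16 h at 37C, 5% CO2. After the CCF4 read, CellTiter-Glo was added; ATP luminescence was read after 30 min at room temperature.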
# [12] = biological target: Cellular tumor antigen p53 (Homo sapiens) (UniProt P04637); test: TOX21_p53_BLA_p2_ratio: Tox21 HCT-116 p53 Agonism Beta-lactamase Assay, Ratio, Phase 2 (AID 2283592; active = hit-call score of the fitted dose curve at least 0.9, where 1 is the maximum)
# How it was run: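 Cleaved-to-uncleaved substrate ratio (460 vs 530 nm) measured in HCT116 cells with an inducible beta-lactamase reporter linked to p53 activity. Compounds incubated 16 h at 37C before 2 h room-temperature CCF4-AM loading.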
# [13] = biological target: Cellular tumor antigen p53 (Homo sapiens) (UniProt P04637); test: TOX21_p53_BLA_p3_ratio: Tox21 HCT-116 p53 Agonism Beta-lactamase Assay, Ratio, Phase 3 (AID 2283596; active = hit-call score of the fitted dose curve at least 0.9, where 1 is the maximum)
# How it was run: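 Cells were seeded at 4000/well, rested 5 h at 37C, then dosed with DMSO compound solutions (217-fold dilution) for 16 h. CCF4-AM substrate was loaded for 2 h at room temperature, and the 460/530 nm emission ratio was fitted for gain of signal versus DMSO.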
# [14] = TOX21_p53_BLA_p4_viability: Viability Assessment in the Tox21 HCT-116 p53 Agonism Beta-lactamase Assay, Phase 4 (AID 2283597; active = hit-call score of the fitted dose curve at least 0.9, where 1 is the maximum;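 note: hits lower the luminescence signal meaning cytotoxicity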)
# How it was run: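 Viability is taken as cellular ATP: after 16 h compound exposure of HCT116 cells and a 2 h room-temperature CCF4-AM substrate step, CellTiter-Glo reagent is added and luminescence is measured 30 min later.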
# [15] = ATG_XTT_Cytotoxicity: Cytotoxicity Assessment in the Attagene TRANS-FACTORIAL HepG2 Assay (AID 2283584; active = hit-call score of the fitted dose curve at least 0.9, where 1 is the maximum)
# How it was run: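 Transfect HepG2 with GAL4-UAS reporter units, dose compound, incubate 24 h, then measure viable cell number by XTT. Fit concentration response against DMSO baseline.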
# [16] = TOX21_p53_BLA_p3_viability: Viability Assessment in the Tox21 HCT-116 p53 Agonism Beta-lactamase Assay, Phase 3 (AID 2283593; active = hit-call score of the fitted dose curve at least 0.9, where 1 is the maximum;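 note: cells exposed to compound for 16 h before reading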)
# How it was run: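 HCT-116 cells (4000/well) rested 5 h at 37C, then got DMSO compounds by pin tool (217-fold dilution) for 16 h at 37C, 5% CO2. After the bla read, CellTiter-Glo was added and luminescence read at 30 min, room temperature.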
# [17] = read-out: UDP glucuronosyltransferase (UGT1A6), UGT1A6 (gene 54578); test: LTEA_HepaRG_UGT1A6: Life Technologies and Expression Analysis (LTEA) Assay for UDP glucuronosyltransferase (UGT1A6) using HepaRG (AID 2283539); conditions: mRNA level, 48 h; actives raise or lower the signal
# How it was run: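 Endpoint is UGT1A6 transcript induction or loss in a human liver cell line, quantified by TaqMan qRT-PCR 48 h after dosing. Concentrations ran from 100 uM downward in half-log steps in 0.5% DMSO; activity was fitted in both directions versus vehicle.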
# [18] = read-out: Transforming Growth Factor (TGFB1), TGFB1 (gene 7040); test: LTEA_HepaRG_TGFB1: Life Technologies and Expression Analysis (LTEA) Assay for Transforming Growth Factor (TGFB1) Transporter using HepaRG (AID 2283533); conditions: mRNA level, 48 h; actives raise or lower the signal
# How it was run: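 Expression change of TGFB1 in human HepaRG cells is measured after a 48 h chemical exposure, up to 100 uM in 0.5% DMSO vehicle. Curves are fitted in both directions relative to the DMSO baseline.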
# Cellular tumor antigen p53 (Homo sapiens), sequence (P04637 whole entry, looked up): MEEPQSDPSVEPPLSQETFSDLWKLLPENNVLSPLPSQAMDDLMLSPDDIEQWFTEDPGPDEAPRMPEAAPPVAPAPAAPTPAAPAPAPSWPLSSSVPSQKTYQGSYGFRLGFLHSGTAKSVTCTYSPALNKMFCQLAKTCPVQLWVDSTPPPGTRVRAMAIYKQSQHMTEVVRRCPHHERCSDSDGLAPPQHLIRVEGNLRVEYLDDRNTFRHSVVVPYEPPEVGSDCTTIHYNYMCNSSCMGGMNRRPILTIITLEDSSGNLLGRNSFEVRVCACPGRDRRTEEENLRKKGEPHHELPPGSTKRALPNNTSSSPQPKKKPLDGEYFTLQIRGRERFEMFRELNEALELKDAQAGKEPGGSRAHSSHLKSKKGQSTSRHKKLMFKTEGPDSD
# Signal transducer and activator of transcription 3 (Homo sapiens), sequence (P40763 whole entry, looked up): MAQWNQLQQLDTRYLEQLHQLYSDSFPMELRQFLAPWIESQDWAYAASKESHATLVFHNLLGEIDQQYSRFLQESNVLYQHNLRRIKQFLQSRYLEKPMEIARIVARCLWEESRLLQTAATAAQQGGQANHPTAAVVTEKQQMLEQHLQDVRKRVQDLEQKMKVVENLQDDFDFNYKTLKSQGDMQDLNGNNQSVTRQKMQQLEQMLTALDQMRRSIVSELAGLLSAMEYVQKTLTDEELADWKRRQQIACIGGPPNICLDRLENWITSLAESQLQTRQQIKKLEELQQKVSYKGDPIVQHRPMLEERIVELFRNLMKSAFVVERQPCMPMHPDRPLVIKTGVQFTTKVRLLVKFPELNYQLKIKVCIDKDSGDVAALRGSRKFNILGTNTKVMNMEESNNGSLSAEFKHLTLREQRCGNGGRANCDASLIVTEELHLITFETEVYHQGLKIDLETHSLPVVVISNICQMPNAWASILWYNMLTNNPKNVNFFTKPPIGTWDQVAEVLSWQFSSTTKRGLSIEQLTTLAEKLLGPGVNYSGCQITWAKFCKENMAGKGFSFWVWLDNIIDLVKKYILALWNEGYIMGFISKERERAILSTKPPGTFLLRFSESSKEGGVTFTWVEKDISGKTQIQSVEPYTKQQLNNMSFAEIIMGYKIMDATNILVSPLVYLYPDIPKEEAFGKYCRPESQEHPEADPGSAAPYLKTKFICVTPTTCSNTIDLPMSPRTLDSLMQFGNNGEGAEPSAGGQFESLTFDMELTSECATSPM
smiles,measurement,setting,value
CCOC(=O)C(C)(C)Oc1ccc(Cl)cc1,outcome,[1],inactive
same,outcome,[2],inactive
same,outcome,[3],inactive
same,outcome,[4],inactive
same,outcome,"TIMP1, TIMP1 (gene 7076)",inactive
same,outcome,[5],inactive
same,outcome,[6],inactive
same,outcome,[7],inactive
same,AC50,[8],15.8 µM (active)
same,outcome,[9],inactive
same,outcome,[10],inactive
same,outcome,[11],inactive
same,outcome,[12],inactive
same,outcome,[13],inactive
same,outcome,[14],inactive
COc1cccc2c1C(=O)c1c(O)c3c(c(O)c1C2=O)C[C@@](O)(C(=O)CO)C[C@@H]3O[C@H]1C[C@H](N)[C@H](O)[C@H](C)O1,outcome,[15],inactive
same,outcome,[11],inactive
same,outcome,[16],inactive
same,AC50,[13],401 nM (active)
COCCOCCOC,outcome,[1],inactive
same,outcome,[2],inactive
same,outcome,[3],inactive
same,AC50,[4],1.21 µM (active)
same,outcome,"TIMP1, TIMP1 (gene 7076)",inactive
same,outcome,[5],inactive
same,outcome,[6],inactive
same,AC50,[8],3.2 µM (active)
same,outcome,[17],inactive
same,AC50,[9],1.16 µM (active)
same,outcome,[10],inactive
same,outcome,[15],inactive
same,outcome,[11],inactive
same,outcome,[12],inactive
same,outcome,[13],inactive
C1CCC(SSC2CCCCC2)CC1,outcome,[1],inactive
same,outcome,[2],inactive
same,outcome,[4],inactive
same,outcome,"TIMP1, TIMP1 (gene 7076)",inactive
same,outcome,[5],inactive
same,outcome,[6],inactive
same,outcome,[8],inactive
same,outcome,[9],inactive
same,outcome,[10],inactive
same,outcome,[15],inactive
same,outcome,[11],inactive
same,outcome,[12],inactive
same,outcome,[16],inactive
same,outcome,[13],inactive
CCCCCCCC=O,outcome,[1],inactive
same,outcome,[2],inactive
same,outcome,[3],inactive
same,outcome,[4],inactive
same,outcome,"TIMP1, TIMP1 (gene 7076)",inactive
same,outcome,[5],inactive
same,outcome,[6],inactive
same,outcome,[7],inactive
same,outcome,[8],inactive
same,outcome,[9],inactive
same,outcome,[10],inactive
same,outcome,[15],inactive
same,outcome,[11],inactive
same,outcome,[12],inactive
same,outcome,[13],inactive
same,outcome,[14],inactive
COC(=O)c1ccc(O)cc1,outcome,[1],inactive
same,outcome,[2],inactive
same,outcome,[3],inactive
same,outcome,[4],inactive
same,outcome,"TIMP1, TIMP1 (gene 7076)",inactive
same,outcome,[5],inactive
same,outcome,[6],inactive
same,outcome,[7],inactive
same,outcome,[8],inactive
same,outcome,[9],inactive
same,outcome,[10],inactive
same,outcome,[15],inactive
same,outcome,[11],inactive
same,outcome,[16],inactive
same,outcome,[13],inactive
same,outcome,[14],inactive
CCCCN(CCCC)CCCC,outcome,[1],inactive
same,outcome,[2],inactive
same,outcome,[4],inactive
same,outcome,[18],inactive
same,outcome,"TIMP1, TIMP1 (gene 7076)",inactive
same,outcome,[5],inactive
same,outcome,[6],inactive
same,outcome,[7],inactive
same,outcome,[8],inactive
same,outcome,[9],inactive
same,outcome,[10],inactive
same,outcome,[15],inactive
same,outcome,[11],inactive
same,outcome,[13],inactive
same,outcome,[14],inactive
